Compound activity: PubChem BioAssay, National Center for Advancing Translational Sciences (NCATS)
Hits are enriched below; roughly 2.1% of the tested compounds scored in any of these assays.
Abeta rescue: qHTS for compounds that reverse cellular toxicity of Amyloid beta (A-beta) peptide in yeast: Primary Screen. AID 1347071, 2019. yeast expressing A-beta42, growth rescue, OD600, 48 h; response scale: 0% DMSO, 100% iron-clioquinol control. Potency, µM (doses to about 46.1 µM), actives largely listed as activators. 410,000 compounds, 0.063% hits; further: nearly all actives have a fitted effect of over 55% in size
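Growth rescue measured by 600 nm absorbance after 48 h yeast culture at 30 C with compound. Values normalized between DMSO and an equimolar ferric chloride plus clioquinol control.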
TDP43 rescue: qHTS of TDP-43 Inhibitors; TDP-43 expressing yeast growth rescue, BacTiter-Glo, 24 h; Potency, µM (top dose mostly 46.1 µM), most hits filed as activators; 410,000 compounds, 1.8% hits; AID 652104, 2013; further: nearly all actives have a fitted effect of over 50% in size
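Growth rescue of TDP-43-toxic yeast measured as ATP luminescence (BacTiter-Glo). Cells grown to mid-log in raffinose, induced in galactose at OD600=0.02, exposed to compound 24 hr at 30 deg C.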
FUS suppressor: qHTS for Suppressors of FUS Proteinopathy: Primary screen using FUS-linked yeast assay; Potency, µM (titrated, usually from 76.6 µM), most hits filed as activators; AID 1347120, 2019; 390,000 compounds, 0.24% hits; S. cerevisiae FUS-expressing, growth rescue, OD600, 24 h; further: nearly all actives have a fitted effect of over 55% in size
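Compound concentration series was pinned onto galactose-induced FUS-expressing yeast seeded at OD 0.005. Plates sat 24hr at 30C; absorbance at 600 nm gave growth. DMSO served as background control.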
aSyn yeast inh: qHTS of alpha-syn Inhibitors; Potency, µM (series often up to 46.1 µM), actives largely listed as activators; Yeast expressing alpha-synuclein, growth rescue, BacTiter-Glo, 24 h; 370,000 compounds, 0.14% hits; further: nearly all actives have a fitted effect of over 65% in size
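Galactose-induced alpha-syn yeast (OD600=0.02, raffinose-pregrown) + pinned cpd, 24 hr, 30 deg C; growth by BacTiter-Glo luminescence. Growth restoration scores as activation.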
Hits are given with their value; - = inactive; ? = inconclusive; . = not tested or not shown; ! = not confirmed by another sample; [ ] = remark or other dose. The call rests on the fitted dose curve; in most records, active means well fitted curve in the direction sought with a large enough effect; inconclusive means small, poorly fitted or top-dose-only effect, or another doubt; inactive means no such curve, though single readings can be large; an effect the other way counts as inactive or inconclusive.

SMILES | Abeta rescue | TDP43 rescue | FUS suppressor | aSyn yeast inh
COC(=O)C1CN(Cc2cn(CCOC(C)=O)nn2)CCS(=O)(=O)N1Cc1ccccc1 (stereo not drawn) | . | . | - | .
CCCN1CNc2c(c(=O)[nH]c(=S)n2CCc2ccccc2C)C1 | . | . | . | -
N/C(=N\OC(=O)c1cccc(Br)c1)c1ccccc1 | - | 13µM | - | -
Cc1ccc(C(=O)CSc2nnc3c4ccccc4nc(C(C)(C)C)n23)cc1 | - | - | - | -
O=C(N/N=C/c1c(O)ccc2ccccc12)c1cccnc1 | - | - | - | -
Cc1ccc2[nH]cc(C(c3ccccc3)c3cccs3)c2c1 (stereo not drawn) | - | 8.9µM | - | .
Cc1ccccc1C(=O)OCC(=O)NCC1COc2ccccc2O1 (stereo not drawn) | - | 14µM | . | -
O=C(c1ccc(F)cc1F)N1CCCC(c2nc(-c3ccc(F)cc3)no2)C1 (stereo not drawn) | - | -[1.82 µM] | - | -
CCc1cc2c(SC(C)C(=O)NC3CCCC3)ncnc2s1 (stereo not drawn) | - | 35.5µM | - | -
Cc1ccc(CNC2CCC23CCC(c2ccccc2)CC3)o1 (stereo not drawn) | . | . | - | .
Clc1cccc2sc(N3CCN(c4ccccc4)CC3)nc12 | - | 3.5µM | - | -
O=C(COc1ccc(-c2ccccc2)cc1)Nc1cccnc1 | - | 22.4µM | - | -
CCc1nn(CCCC(=O)NCc2ccc(OC(C)C)cc2)c(=O)c2cc3occc3n12 | - | - | 31.6µM! | -
Cc1cc(=O)n(CC(=O)N2CCCCC2)c2c1c(C)nn2C | - | - | - | .
CCCCCn1c(=O)c2ccccc2n2c(CCl)nnc12 | - | 15.8µM | - | -
Cc1ccc(-c2ccccc2)n1-c1cccc(C(=O)O)c1 | - | 35.5µM | - | -
Cn1c(-c2ccccc2F)cc2onc(-c3ccccc3)c2c1=O | - | 20µM | - | -
Cc1ccc(SCCC(=O)OCn2nnc3ccccc3c2=O)cc1 | - | 35µM | - | -
O=C(Cc1ccc(S(=O)(=O)N2CCOCC2)s1)N1CCN(S(=O)(=O)c2ccccc2[N+](=O)[O-])CC1 | - | - | 22µM | -
CCn1nc(C)c2c(-c3ccccc3)cc(=O)n(C(C)C(=O)NCCc3ccc(OC)c(OC)c3)c21 (stereo not drawn) | - | 16µM | - | .
COc1ccc(/C(N)=N/OC(=O)CC2CCCCC2)cc1 | - | 3.16µM | - | -
Cn1cnc([N+](=O)[O-])c1S(=O)(=O)Oc1cccc2ccccc12 | - | ? | - | -
CCOc1ccc2nc(SCC(=O)NC(=O)NCc3ccco3)sc2c1 | - | - | - | -
CCCCOc1ccc(C(=O)NC2CCCCN(CC)C2=O)cc1 (stereo not drawn) | . | . | - | .
O=C(CSc1nccn1-c1ccc(F)cc1)Nc1ccc(OC(F)(F)F)cc1 | ? | 16µM | - | .
SMILES | Abeta rescue | TDP43 rescue | FUS suppressor | aSyn yeast inh
COc1ccc(Oc2ncccc2[N+](=O)[O-])cc1 | - | - | - | -
Fc1cccc(CSc2ccc3nnc(-c4cccnc4)n3n2)c1 | ? | 15.8µM | - | -
O=C(CSc1ccc(-c2cccs2)nn1)N1CCCCC1 | - | 22.4µM | . | -
COc1cccc(C(O)c2nc(-c3ccc(Cl)cc3)cs2)c1 (stereo not drawn) | ? | 13µM | - | -
Cc1ccc(-c2nnn(CC(=O)N(CC3CCCO3)C(C(=O)NC3CCCC3)c3ccc(O)cc3)n2)o1 (stereo not drawn) | - | - | 28.2µM | -
COc1ccc(C2C(C(=O)Nc3cc(OC)ccc3OC)CCC(=O)N2c2ccc(OC)cc2)cc1 (stereo not drawn) | . | . | - | .
COc1cccc(-n2cc(-c3ccc(F)cc3)[nH]c2=S)c1 | ? | 11.2µM | - | -
CCOc1ccc(-c2nc(C#N)c(NCc3ccc4c(c3)OCO4)o2)cc1 | - | - | - | -
O=C(Cc1ccccc1)N1CCN=C1SCc1cccc([N+](=O)[O-])c1 | - | - | - | -
CCn1cc(C(=O)OCC(=O)c2cc(C)n(-c3ccccc3)c2C)c(=O)c2ccc(C)nc21 | - | - | - | -
COc1cccc(CNc2nc3cc(-c4ccc(OC)cc4C)sc3c(=O)n2C)c1 | - | 20µM | - | -
COC(=O)[C@H](C)NC(=O)C(Cc1ccc2c(c1)OCO2)NC(C)=O (stereo partly drawn) | . | . | - | .
Cc1ccc(Sc2c(C)nn(-c3ccccc3)c2OC(=O)C(C)(C)C)cc1 | - | 14.1µM | - | .
CC(=O)Nc1ccc(-c2ccnc3c2CC(C)(C(=O)Nc2cccc(C(C)=O)c2)O3)cc1 (stereo not drawn) | - | - | - | -
COc1ccc(NC(=O)CNC(c2ccccc2)c2ccccc2)cc1Cl | - | - | - | -
Clc1cccc(OCc2nnc(-c3ccccc3Br)o2)c1 | - | 17.8µM | - | ?
CCOc1ccc(/C=C/C(=O)Oc2ccccc2)cc1 | - | ? | - | -
CCCC1CCC2(CCC(=O)N2CCOC)CC1 (stereo not drawn) | . | . | - | .
Cc1nc2c(OCc3ccc(C(F)(F)F)cc3)cccn2c1N(C)C(=O)CCC1CCCC1 | - | - | 22.4µM | -
Cc1ccc(CN2CCCCC(NC(=O)C(C)(C)C)C2=O)cc1 (stereo not drawn) | . | . | - | .
O=C(Nc1ccc(Cl)cc1)c1csc(COCCO)n1 | - | - | - | -
Cc1nc(Nc2ccc(Cl)cc2)c2oc3ccccc3c2n1 | - | - | - | -
Clc1ccc(CSc2nnc(-c3ccncc3)o2)c(Cl)c1 | - | 2.82µM | - | .
Clc1cccc(CNc2ncnc3nc[nH]c23)c1 | . | . | . | -
Cc1[nH]nc(Nc2ccc(C(C)C)cc2)c1[N+](=O)[O-] | - | 13µM | - | -
SMILES | Abeta rescue | TDP43 rescue | FUS suppressor | aSyn yeast inh
COc1ccccc1N1CCN(C(=O)c2ccc3[nH]c(C)c(C)c3c2)CC1 | . | - | ? | -
O=C(Nc1ccc(OC(F)(F)F)cc1)Nc1c(-c2ccccc2)nc2ncccn12 | . | . | - | .
CC(C)c1ccc(NC(=O)c2cc3c([nH]c2=O)CC(C)(C)CC3=O)cc1 | . | . | . | -
COc1ccc(CNC(=O)c2cc(Nc3ccccc3C)nc3ccccc23)cc1 | - | - | - | .
CC(=O)N1C[C@@H](c2c[nH]c3ccccc23)C=C[C@H]1C(=O)NS(=O)(=O)c1ccc(C)cc1 | . | . | - | .
c1ccc(-c2nnc3sc(-c4ccncc4)nn23)cc1 | - | - | - | -
O=C(Nc1ccc(Cl)c(Cl)c1)N1CCC(c2ccccc2)C1 (stereo not drawn) | - | 35µM | - | .
CCOc1ccccc1NC(=O)Nc1ccc2nc(N3CCN(C)CC3)cc(C)c2c1 | - | - | - | .
Cc1ccc(OC[C@@H](O)CN2CCC(C(O)(c3ccccc3)c3ccccc3)CC2)cc1 | . | . | - | .
Brc1cccc(-c2nnc(SCc3ccon3)n2-c2ccccc2)c1 | - | 18µM | - | -
CC1CCCC(C)N1CC(O)Cn1c2ccccc2c2ccccc21 (stereo not drawn) | - | 11µM | - | -
Cc1oc2ncnc(N3CCCCC3)c2c1C(=O)N1CCN(c2cccc(C(F)(F)F)c2)CC1 | - | 22.4µM | ? | .
